This passage reports inhibition results from PubChem BioAssay AID2280 (The Scripps Research Institute Molecular Screening Center, 2010).

The campaign covered roughly 320,000 compounds. About 1,400 (0.44%) were called active. The sample as a whole holds a higher share of actives than the screen did. Values without a mark were called inactive.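 How the source made its calls: active means percent inhibition above a per-plate cutoff, the plate mean of test compounds plus 3 SD (cut at about 30% in these data); inactive means the rest.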

In the experiment the target is Female germline-specific tumor suppressor gld-1 (Caenorhabditis elegans) (UniProt Q17339). The experiment can be described thus: GLD-1/TGE RNA complex disruptors, primary screen, biochemical, fluorescence polarization (AID 2280).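 Further: 0% = DMSO wells with GLD-1 and probe and 100% = wells lacking GLD-1.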 To be noted: purified GLD-1 + fluorescein TGE RNA, at 5.96 µM, hits give high values.
Female germline-specific tumor suppressor gld-1 (Caenorhabditis elegans), sequence (Q17339 whole entry, looked up): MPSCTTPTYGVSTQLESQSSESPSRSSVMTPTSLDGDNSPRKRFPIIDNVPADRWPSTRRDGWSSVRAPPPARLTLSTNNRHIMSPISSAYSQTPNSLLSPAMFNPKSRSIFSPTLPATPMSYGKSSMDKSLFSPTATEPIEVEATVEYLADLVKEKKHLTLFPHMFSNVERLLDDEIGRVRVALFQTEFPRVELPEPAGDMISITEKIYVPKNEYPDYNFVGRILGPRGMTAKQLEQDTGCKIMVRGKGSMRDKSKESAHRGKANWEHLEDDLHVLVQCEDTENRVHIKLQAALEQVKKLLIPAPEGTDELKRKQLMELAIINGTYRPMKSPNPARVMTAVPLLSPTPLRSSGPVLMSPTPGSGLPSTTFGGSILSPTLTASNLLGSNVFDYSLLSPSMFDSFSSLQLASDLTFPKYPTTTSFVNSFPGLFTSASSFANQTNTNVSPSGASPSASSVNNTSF
`COc1ccc(Cl)cc1NC(=O)COC(=O)c1ccc(Br)o1`: the inhibition is -3.63%. For `COc1cc(C(=O)N2C(=O)c3cccc(N)c3C2=O)cc(OC)c1OC` the value was 10.9%; for `CC(C)c1nc2sc3c(c2c(=O)n1N)CC(C)(C)OC3`, 2.68%; for `CNC(=O)c1cccc2nc3ccccc3nc12`, 3%.

Take `CCOC(=O)c1cnc(SC)nc1Sc1ccc(Cl)cc1Cl`: the inhibition is 6.36%. For the molecule `CCOc1ccc2nc(N3CCCN(C(=O)Nc4ccccc4C)CC3)c(C#N)cc2c1`, the inhibition was 42% (active). For `N#CC1=C(N)C(C#N)(C#N)[C@H](c2ccsc2)[C@H]2COCC=C12`, the inhibition was 34.7% (active). For `Cc1ccc2nc(N3C(=O)C(O)=C(C(=O)c4ccco4)C3c3cccc(O)c3)sc2c1` (centres undefined) the value was 0.27%; for `Cc1cccc(N=C2NC(=O)CS2)c1C`, 5.66%.

For `Cc1oc2c(c1C(=O)N1CCOCC1)C(=O)c1ccccc1C2=O`, the inhibition was -4.37%. With `CCOc1cc(/C=C2/N=C(c3ccc(C(C)(C)C)cc3)OC2=O)cc(Cl)c1OS(C)(=O)=O`, the inhibition is 4.12%. For `O=C(Nc1cccc(F)c1)N1C2CCC1CC(O)(c1cccnc1)C2` (centres undefined), the inhibition is -5.02%. For `CCOC(=O)c1cnc2nc(SCc3ccccc3Cl)[nH]n2c1=O` the value was -4.26%.

With `COc1ccccc1CNS(=O)(=O)CC12CCC(CC1=O)C2(C)C` (centres undefined), the inhibition was -1.89%. For `COc1ccc(NC(=O)CN(C)C(=O)c2cc(-c3ccc(C)o3)nc3ccccc23)cc1` the value was 1.85%. For `N#C/C(=C\c1ccccc1C(F)(F)F)C(=O)Nc1ccccc1F`, the inhibition is 0.78%. Next, `CC1CCCCC1NC(=O)Cn1c(=O)cnc2ccccc21` (centres undefined): -4.13%.

As for `COc1ccc(CNC(=O)Cc2ccc(-c3ccccc3)cc2)cc1OC`, the inhibition was 11.5%. `N#C/C(=C(\O)CCl)c1nnc2n1CCCCC2`: the inhibition was -10.3%. Regarding `CSc1ccc(S(=O)(=O)Nc2cccc(F)c2)cc1`, the inhibition is 11.1%. Next, `CC(C)(C)OC(=O)NCCCC1=CC2=CC(=O)C(C)(OC(=O)c3ccco3)C(=O)C2=CO1` (centres undefined): 86.5% (active). `c1ccc(-n2nnnc2N2CCOCC2)cc1`: the inhibition is -16.6%. Take `CCN(CC(=O)Nc1ccccc1OC)C(=O)Cn1cnc2ccccc2c1=O`: the inhibition is 4.15%.

For the molecule `O=C(OCC1OC(Oc2ccc(O)cc2)C(O)C(O)C1O)c1ccccc1` (centres undefined), the inhibition was 2.13%.

On to `O=C(COC(=O)c1cc[n+]([O-])cc1)Nc1ccc(Cl)c(C(F)(F)F)c1`, for which the inhibition is 8.04%.

For the molecule `CCCn1c(C2CCCN2c2nc(-c3ccc(C)cc3)cs2)nc2cc(Cl)c(N3CCCCC3)cc21` (centres undefined), the inhibition is 34.6% (active). For `O=C(C1=C(O)C(=O)N(Cc2ccccc2)C1c1cccnc1)c1ccco1` (centres undefined) the value was -1.41%; for `COC(=O)c1cc(C(=O)N(Cc2ccccc2)c2ccccn2)cc([N+](=O)[O-])c1`, 3.82%. On to `COc1ccc(-c2nc(CS(=O)CC(=O)NCc3ccccc3)c(C)o2)cc1OC` (centres undefined), for which the inhibition was -5.15%. With `N[C@@H](Cc1ccccc1)C(=O)N1CCOCC1`, the inhibition was 10.2%.

Take `CCC(CO)Oc1cc(NCc2ccccc2)c2ncn(C3CCCC3)c2c1` (centres undefined): the inhibition was 5.5%. As to `C=CCOc1cccc(C2C(C(=O)c3ccc(C)o3)=C(O)C(=O)N2CCCn2ccnc2)c1` (centres undefined), the inhibition was 5.89%. Next, `C[C@@H]1CC[C@@]2(OC1)O[C@H]1C[C@H]3[C@@H]4CC=C5C[C@@H](O)[C@H](O)C[C@]5(C)C4CC[C@]3(C)[C@H]1[C@@H]2C` (some centres undefined): -7.94%; `COc1cc(N2CCCC2)c(OC)cc1/C=C(/C#N)c1cccc(Br)c1`: -45.9%. As for `CCOC(=O)C(C)n1cnc2c(nnn2-c2ccc(F)cc2)c1=O` (centres undefined), the inhibition was 2.21%. For `Cc1ccc(Cn2nnc3c(=O)[nH]c(C4CCN(S(=O)(=O)/C=C/c5ccccc5)CC4)nc32)cc1` the value was 1.59%; for `COc1cccc(NC(=S)N(CCc2c(C)[nH]c3ccccc23)Cc2ccco2)c1`, 2.83%; for `O=C(Nc1ccccc1C(=O)O)c1ccc(N2C(=O)C3CC=CCC3C2=O)cc1` (centres undefined), 3.32%. Next, `Cc1ccc(C)c(S(=O)(=O)N2CCN(C(=O)Nc3ccccc3)CC2)c1`: 34.2% (active); `CCN(CC(=O)Nc1ccccc1OC)C(=O)CC1CC2CCC1C2` (centres undefined): -0.14%; `CC(=O)N/C(=N/c1nc(C)cc(C)n1)Nc1ccc(F)cc1F`: -1.91%. `CC(C)(C)c1ccc(Cn2nnc3c(=O)[nH]c(C4CCCN(C(=O)c5ccco5)C4)nc32)cc1` (centres undefined): the inhibition is 4.28%. Regarding `CC/C(C)=N/Nc1nc2sc3c(c2c(=O)[nH]1)CC(C)(C)OC3`, the inhibition is 62.3% (active). As for `C/C(=N\NC(=O)c1ccoc1C)c1ccccc1O`, the inhibition was 2.44%. Next, `C=CCN(Cc1nc(-c2cc(OC)c3c(c2)OCO3)oc1C)C1CCS(=O)(=O)C1` (centres undefined): 3%; `CSc1ccc(S(=O)(=O)N2CCC(C(=O)NCc3ccncc3)CC2)cc1`: -3.16%. Regarding `CS(=O)(=O)N1CCN(C(=O)CSc2ccccc2)CC1`, the inhibition was 2.68%. Next, `C1=C(N2CCOCC2)/C(=C/c2nc3ccccc3[nH]2)CC1`: 72.7% (active); `CN1CCN(c2ccccc2NC(=O)COc2ccc(C3CCCCC3)cc2)CC1`: 2.44%. For `CCSc1nc2sc3c(c2c(=O)[nH]1)CC(C)(C)OC3` the value was -5.06%; for `CCCCn1ccnc1C(=O)c1cccc(S(=O)(=O)N2c3ccccc3CC2C)c1` (centres undefined), 0.24%. Turning to `Cc1cc(C)c(S(=O)(=O)N2CCCC2CNC(=O)c2ccc3c(c2)OCO3)c(C)c1` (centres undefined), the inhibition was -0.56%. For `COc1cc([C@H](Cc2ccccc2)NC(C)=O)oc(=O)c1` the value was 43.8% (active); for `CC1(C)Cc2c(C#N)c(SCc3nc4ccccc4[nH]3)nc(N3CCOCC3)c2CO1`, -7.37%. Next, `O=C(NCCc1ccccc1)C1CCN(S(=O)(=O)c2ccc(Br)s2)CC1`: 4.67%; `CC(C)OC(=O)CN1C(=O)C(=O)c2ccccc21`: -0.34%; `COc1ccc(Nc2ccc([N+](=O)[O-])cn2)cn1`: 44.7% (active).

In the case of `CCCN1CC=C2C(C#N)=C(N)C(C#N)(C#N)C(c3cc(OC)ccc3OC)C2C1` (centres undefined), the inhibition is 49% (active).

Regarding `COC(=O)c1c(NC(=O)CN2CCN(S(=O)(=O)c3ccccc3[N+](=O)[O-])CC2)sc2c1CCC(C)C2` (centres undefined), the inhibition was 1.69%.
